Reference: PubChem BioAssay (NCI)
Several values for one entry are separate records, joined by “and”; a condition that tells them apart may be missing. Identical values can stand only once. This is part of a sample that, as a whole, favours compounds with a hit. Of some 83,000 tested, about 20% had one in any assay.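 Single-concentration screen, 48 h exposure, 96-well plates. Endpoint: percent growth. Below 10 = active.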

Columns and labels:
Assay in all cases: NCI-60 one-dose screen, 48 h (100 = growth as untreated, 0 = no growth, -100 = all killed)
SK-MEL-2 melanoma = settings: 10 µM unless noted
EKVX NSCLC = settings: 10 µM unless noted
SN12C renal = settings: 10 µM unless noted
UO-31 renal = settings: 10 µM unless noted
TK-10 renal = test system: TK-10 renal
ACHN renal = settings: 10 µM unless noted
CAKI-1 renal = settings: 10 µM unless noted
A498 renal = settings: 10 µM unless noted
CCRF-CEM leukemia = settings: 10 µM unless noted
MOLT-4 leukemia = settings: 10 µM unless noted
SR leukemia = settings: 10 µM unless noted
RPMI-8226 leukemia = settings: 10 µM unless noted
OVCAR-8 ovarian = settings: 10 µM unless noted
OVCAR-5 ovarian = settings: 10 µM unless noted
OVCAR-4 ovarian = settings: 10 µM unless noted
SK-OV-3 ovarian = settings: 10 µM unless noted
IGROV1 ovarian = settings: 10 µM unless noted
OVCAR-3 ovarian = settings: 10 µM unless noted
HS 578T breast = settings: 10 µM unless noted
NCI/ADR-RES ovarian = settings: 10 µM unless noted

Measured: growth

COC(=O)c1nc(N)nc(C(=O)OC)c1C(=O)c1ccc(F)cc1
inactive: SK-MEL-2 melanoma 105% | EKVX NSCLC 104% | SN12C renal 103% | UO-31 renal 92.4% | TK-10 renal; 10 µM unless noted 109% | ACHN renal 116% | CAKI-1 renal 96.1% | A498 renal 120% | CCRF-CEM leukemia 106% | MOLT-4 leukemia 156% | SR leukemia 112% | RPMI-8226 leukemia 112% | OVCAR-8 ovarian 107% | OVCAR-5 ovarian 114% | OVCAR-4 ovarian 110% | SK-OV-3 ovarian 108% | IGROV1 ovarian 111% | OVCAR-3 ovarian 116% | HS 578T breast 102% | NCI/ADR-RES ovarian 109%

C(#CCN1CCOCC1)CCCN1CCOCC1
inactive: SK-MEL-2 melanoma 108% and 117% | EKVX NSCLC 104% and 83.1% | SN12C renal 102% | UO-31 renal 97.6% and 89.6% | TK-10 renal; 10 µM unless noted 109% and 86.2% | ACHN renal 101% and 98.3% | CAKI-1 renal 98.1% and 94.7% | A498 renal 87.1% and 104% | CCRF-CEM leukemia 107% | MOLT-4 leukemia 109% and 113% | SR leukemia 124% and 109% | RPMI-8226 leukemia 112% | OVCAR-8 ovarian 105% and 106% | OVCAR-5 ovarian 102% and 82.7% | OVCAR-4 ovarian 102% | SK-OV-3 ovarian 104% and 106% | IGROV1 ovarian 116% and 106% | OVCAR-3 ovarian 116% and 111% | HS 578T breast 112% and 114% | NCI/ADR-RES ovarian 105% and 104%

CCN(CC)C(=S)SCCO
inactive: SK-MEL-2 melanoma 105% | EKVX NSCLC 106% | SN12C renal 105% | UO-31 renal 93.8% | TK-10 renal; 10 µM unless noted 86% | ACHN renal 111% | CAKI-1 renal 107% | A498 renal 75.6% | CCRF-CEM leukemia 100% | MOLT-4 leukemia 96.6% | SR leukemia 92.5% | RPMI-8226 leukemia 99.5% | OVCAR-8 ovarian 103% | OVCAR-5 ovarian 110% | OVCAR-4 ovarian 113% | SK-OV-3 ovarian 111% | IGROV1 ovarian 107% | OVCAR-3 ovarian 106% | HS 578T breast 103% | NCI/ADR-RES ovarian 102%

C#CCOC(=O)C(N)CS (stereo not given)
inactive: SK-MEL-2 melanoma 115% | EKVX NSCLC 92.9% | SN12C renal 87.2% | UO-31 renal 82.5% | TK-10 renal; 10 µM 107% | TK-10 renal; 100 µM 103% and 107% | ACHN renal 98.8% | CAKI-1 renal 99.9% | CCRF-CEM leukemia 107% | MOLT-4 leukemia 108% | SR leukemia 102% | RPMI-8226 leukemia 102% | OVCAR-8 ovarian 110% | OVCAR-5 ovarian 79.9% | OVCAR-4 ovarian 101% | SK-OV-3 ovarian 101% | IGROV1 ovarian 104% | OVCAR-3 ovarian 103% | HS 578T breast 137% | NCI/ADR-RES ovarian 102%

Nc1nc(N)c2cc(S(=O)(=O)c3ccccc3)ccc2n1
inactive: SK-MEL-2 melanoma 80.2% and 126% | EKVX NSCLC 47.4% and 51.2% | SN12C renal 29.2% and 41.4% | UO-31 renal 35.3% and 61.5% | TK-10 renal; 10 µM unless noted 59.6% and 63.8% | ACHN renal 24% and 29.6% | CAKI-1 renal 21.3% and 22.4% | A498 renal 57.2% and 94.4% | CCRF-CEM leukemia 37.9% and 29.7% | MOLT-4 leukemia 32.8% and 49.8% | SR leukemia 22% and 47.4% | RPMI-8226 leukemia 51% and 54.5% | OVCAR-8 ovarian 38% and 43.5% | OVCAR-5 ovarian 39.2% and 75.8% | OVCAR-4 ovarian 54% | SK-OV-3 ovarian 62.1% and 52.1% | IGROV1 ovarian 36.6% and 58.6% | OVCAR-3 ovarian 53.9% and 59.7% | HS 578T breast 65.8% and 73.4% | NCI/ADR-RES ovarian 41.2% and 50.2%

O=C(O)c1c2c(nc3ccccc13)Cc1ccccc1-2
inactive: SK-MEL-2 melanoma 109% and 122% | EKVX NSCLC 104% and 72.5% | SN12C renal 108% and 87% | UO-31 renal 73.6% and 63.6% | TK-10 renal; 10 µM unless noted 114% and 101% | ACHN renal 103% and 101% | CAKI-1 renal 98% and 86.2% | A498 renal 78.5% and 95.6% | CCRF-CEM leukemia 91.1% and 77.3% | MOLT-4 leukemia 96.2% and 114% | SR leukemia 94.9% and 98% | RPMI-8226 leukemia 97% and 84.1% | OVCAR-8 ovarian 96.3% and 96.2% | OVCAR-5 ovarian 109% and 88.1% | OVCAR-4 ovarian 116% and 97.6% | SK-OV-3 ovarian 99.7% and 102% | IGROV1 ovarian 121% and 85.6% | OVCAR-3 ovarian 102% and 95.6% | HS 578T breast 94.1% and 84.2% | NCI/ADR-RES ovarian 107% and 95.7%
